Tests used:
Test in all cases: log2 ratio of Biotin-Ahx-Ub-VS probe labelling (fragment/DMSO); higher = less target engagement (more negative = stronger competition), active = hit call of the paper (q ≤ 0.05, log2 ratio ≤ -1)
Conditions in all cases: compound concentration: 200 uM; treatment time: 3 h
USP34 = USP34 (UniProt Q70CQ2)
In short: (§1)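 Labelling with Biotin-Ahx-Ub-VS (0.5 µM final, 1 h) followed a 3 h triplicate treatment of HEK293T lysate (495 µg per sample, Tris/CHAPS/IGEPAL buffer with protease inhibitors) with fragment at 200 µM or vehicle. Labelled DUBs were NeutrAvidin-enriched, digested with LysC and trypsin, and run by diaPASEF LC-MS/MS. The values, average log2 fragment/vehicle ratios by unpaired t-test, come from global-median-normalised Spectronaut label-free quantities. Proteins with ≥2 unique peptides were used.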

USP36 = target: T1, USP36 (UniProt Q9P275)
T1 sequence (whole entry): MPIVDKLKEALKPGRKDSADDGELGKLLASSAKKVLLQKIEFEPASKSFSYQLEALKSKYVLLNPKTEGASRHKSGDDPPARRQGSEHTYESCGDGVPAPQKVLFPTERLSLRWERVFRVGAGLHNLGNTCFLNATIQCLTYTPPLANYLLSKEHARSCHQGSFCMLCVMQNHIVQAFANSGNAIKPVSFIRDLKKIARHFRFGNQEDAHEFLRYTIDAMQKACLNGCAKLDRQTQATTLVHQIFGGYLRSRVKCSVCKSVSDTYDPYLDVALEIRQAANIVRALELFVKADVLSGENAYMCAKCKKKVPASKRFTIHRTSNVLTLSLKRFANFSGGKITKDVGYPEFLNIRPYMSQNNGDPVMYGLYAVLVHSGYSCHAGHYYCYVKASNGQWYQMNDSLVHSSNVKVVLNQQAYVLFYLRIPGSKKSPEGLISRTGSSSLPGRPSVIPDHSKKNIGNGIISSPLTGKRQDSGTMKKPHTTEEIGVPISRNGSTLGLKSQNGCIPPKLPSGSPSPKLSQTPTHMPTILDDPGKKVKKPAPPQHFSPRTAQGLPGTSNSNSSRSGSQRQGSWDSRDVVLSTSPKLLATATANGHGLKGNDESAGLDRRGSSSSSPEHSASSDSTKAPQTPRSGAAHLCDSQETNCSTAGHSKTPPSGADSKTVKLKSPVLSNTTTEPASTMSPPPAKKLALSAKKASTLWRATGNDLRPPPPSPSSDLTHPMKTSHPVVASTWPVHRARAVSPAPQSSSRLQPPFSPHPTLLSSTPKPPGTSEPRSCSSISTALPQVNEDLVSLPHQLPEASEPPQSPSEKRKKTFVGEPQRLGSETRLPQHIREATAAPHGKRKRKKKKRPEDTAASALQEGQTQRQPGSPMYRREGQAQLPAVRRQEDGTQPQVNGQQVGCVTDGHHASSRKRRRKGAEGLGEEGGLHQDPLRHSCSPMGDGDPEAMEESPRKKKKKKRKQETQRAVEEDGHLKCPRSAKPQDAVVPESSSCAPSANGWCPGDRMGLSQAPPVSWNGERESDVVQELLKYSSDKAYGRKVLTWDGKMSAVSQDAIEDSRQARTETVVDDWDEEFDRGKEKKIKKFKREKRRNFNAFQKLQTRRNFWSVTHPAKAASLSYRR
In short: as §1

USP38 = target: T2, USP38 (UniProt Q8NB14)
T2 sequence (whole entry): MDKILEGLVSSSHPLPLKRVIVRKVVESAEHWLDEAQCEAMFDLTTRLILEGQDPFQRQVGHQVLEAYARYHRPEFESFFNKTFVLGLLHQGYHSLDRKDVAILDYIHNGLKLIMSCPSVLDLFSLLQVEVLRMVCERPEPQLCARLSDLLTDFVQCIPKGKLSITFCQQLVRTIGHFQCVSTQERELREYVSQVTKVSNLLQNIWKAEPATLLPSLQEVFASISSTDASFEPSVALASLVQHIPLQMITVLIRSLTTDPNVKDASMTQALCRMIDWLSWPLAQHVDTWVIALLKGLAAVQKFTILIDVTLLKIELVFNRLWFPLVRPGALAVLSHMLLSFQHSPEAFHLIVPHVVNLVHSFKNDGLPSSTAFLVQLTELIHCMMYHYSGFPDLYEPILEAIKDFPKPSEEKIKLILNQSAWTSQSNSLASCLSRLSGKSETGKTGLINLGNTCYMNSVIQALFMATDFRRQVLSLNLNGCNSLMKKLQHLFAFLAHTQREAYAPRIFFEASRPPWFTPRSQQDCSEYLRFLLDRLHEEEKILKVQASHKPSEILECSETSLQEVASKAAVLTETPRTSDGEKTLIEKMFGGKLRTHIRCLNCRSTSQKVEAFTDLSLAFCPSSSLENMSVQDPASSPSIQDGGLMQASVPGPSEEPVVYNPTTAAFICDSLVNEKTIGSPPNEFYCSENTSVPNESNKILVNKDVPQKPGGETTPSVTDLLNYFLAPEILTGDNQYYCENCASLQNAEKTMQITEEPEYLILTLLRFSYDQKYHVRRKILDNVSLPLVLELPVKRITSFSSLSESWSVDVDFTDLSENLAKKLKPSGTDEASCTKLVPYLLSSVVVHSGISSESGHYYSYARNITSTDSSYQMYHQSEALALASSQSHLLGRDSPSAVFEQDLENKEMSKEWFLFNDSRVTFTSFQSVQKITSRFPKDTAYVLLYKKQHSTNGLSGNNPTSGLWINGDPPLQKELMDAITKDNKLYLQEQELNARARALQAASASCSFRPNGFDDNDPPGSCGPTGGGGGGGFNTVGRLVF
In short: as §1

USP39 = target: T3, USP39 (UniProt Q53GS9)
T3 sequence (whole entry): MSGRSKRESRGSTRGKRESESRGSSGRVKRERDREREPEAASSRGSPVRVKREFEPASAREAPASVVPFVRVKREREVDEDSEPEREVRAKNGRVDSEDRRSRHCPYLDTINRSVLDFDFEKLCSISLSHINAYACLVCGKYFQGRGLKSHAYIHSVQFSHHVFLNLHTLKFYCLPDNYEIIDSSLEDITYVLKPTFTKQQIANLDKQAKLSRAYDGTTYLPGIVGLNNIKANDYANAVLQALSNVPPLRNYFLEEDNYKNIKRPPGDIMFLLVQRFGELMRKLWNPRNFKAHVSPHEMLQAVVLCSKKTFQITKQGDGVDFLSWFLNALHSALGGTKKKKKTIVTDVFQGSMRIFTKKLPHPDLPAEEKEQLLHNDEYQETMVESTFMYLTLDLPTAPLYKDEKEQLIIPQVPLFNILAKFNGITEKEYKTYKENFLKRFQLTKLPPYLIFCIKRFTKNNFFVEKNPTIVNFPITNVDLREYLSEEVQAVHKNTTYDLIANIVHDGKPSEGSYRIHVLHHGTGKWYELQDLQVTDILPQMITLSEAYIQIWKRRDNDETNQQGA
In short: as §1

USP4 = target: T4, USP4 (UniProt Q13107)
T4 sequence (whole entry): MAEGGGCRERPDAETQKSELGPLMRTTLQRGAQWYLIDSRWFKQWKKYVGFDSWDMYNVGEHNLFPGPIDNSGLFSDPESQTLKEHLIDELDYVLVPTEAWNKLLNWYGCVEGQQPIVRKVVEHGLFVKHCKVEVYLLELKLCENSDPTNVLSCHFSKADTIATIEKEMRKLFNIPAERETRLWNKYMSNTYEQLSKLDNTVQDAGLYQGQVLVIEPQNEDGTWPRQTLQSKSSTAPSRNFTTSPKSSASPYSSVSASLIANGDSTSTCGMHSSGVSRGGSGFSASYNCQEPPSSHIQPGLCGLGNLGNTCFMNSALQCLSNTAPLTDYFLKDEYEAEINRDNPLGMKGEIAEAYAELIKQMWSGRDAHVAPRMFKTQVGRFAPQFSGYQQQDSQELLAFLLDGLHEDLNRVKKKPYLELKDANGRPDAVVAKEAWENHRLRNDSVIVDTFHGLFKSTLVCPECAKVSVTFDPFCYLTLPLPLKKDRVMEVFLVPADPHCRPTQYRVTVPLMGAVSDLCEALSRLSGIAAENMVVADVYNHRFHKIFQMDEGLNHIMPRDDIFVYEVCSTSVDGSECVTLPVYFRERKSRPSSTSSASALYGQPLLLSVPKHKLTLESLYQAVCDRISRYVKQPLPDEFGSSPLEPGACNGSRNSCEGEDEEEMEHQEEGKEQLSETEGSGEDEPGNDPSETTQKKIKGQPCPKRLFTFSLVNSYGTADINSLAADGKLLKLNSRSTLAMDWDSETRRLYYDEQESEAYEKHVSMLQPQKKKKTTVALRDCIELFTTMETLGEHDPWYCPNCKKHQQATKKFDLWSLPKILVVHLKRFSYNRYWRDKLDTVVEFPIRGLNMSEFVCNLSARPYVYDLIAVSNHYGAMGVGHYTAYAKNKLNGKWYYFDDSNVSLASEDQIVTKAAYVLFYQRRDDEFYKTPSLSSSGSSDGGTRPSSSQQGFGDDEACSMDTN
In short: as §1

Measured: log2 ratio of Biotin-Ahx-Ub-VS probe labelling

Sequence of USP34 (Q70CQ2 whole entry, the tested form may be a part): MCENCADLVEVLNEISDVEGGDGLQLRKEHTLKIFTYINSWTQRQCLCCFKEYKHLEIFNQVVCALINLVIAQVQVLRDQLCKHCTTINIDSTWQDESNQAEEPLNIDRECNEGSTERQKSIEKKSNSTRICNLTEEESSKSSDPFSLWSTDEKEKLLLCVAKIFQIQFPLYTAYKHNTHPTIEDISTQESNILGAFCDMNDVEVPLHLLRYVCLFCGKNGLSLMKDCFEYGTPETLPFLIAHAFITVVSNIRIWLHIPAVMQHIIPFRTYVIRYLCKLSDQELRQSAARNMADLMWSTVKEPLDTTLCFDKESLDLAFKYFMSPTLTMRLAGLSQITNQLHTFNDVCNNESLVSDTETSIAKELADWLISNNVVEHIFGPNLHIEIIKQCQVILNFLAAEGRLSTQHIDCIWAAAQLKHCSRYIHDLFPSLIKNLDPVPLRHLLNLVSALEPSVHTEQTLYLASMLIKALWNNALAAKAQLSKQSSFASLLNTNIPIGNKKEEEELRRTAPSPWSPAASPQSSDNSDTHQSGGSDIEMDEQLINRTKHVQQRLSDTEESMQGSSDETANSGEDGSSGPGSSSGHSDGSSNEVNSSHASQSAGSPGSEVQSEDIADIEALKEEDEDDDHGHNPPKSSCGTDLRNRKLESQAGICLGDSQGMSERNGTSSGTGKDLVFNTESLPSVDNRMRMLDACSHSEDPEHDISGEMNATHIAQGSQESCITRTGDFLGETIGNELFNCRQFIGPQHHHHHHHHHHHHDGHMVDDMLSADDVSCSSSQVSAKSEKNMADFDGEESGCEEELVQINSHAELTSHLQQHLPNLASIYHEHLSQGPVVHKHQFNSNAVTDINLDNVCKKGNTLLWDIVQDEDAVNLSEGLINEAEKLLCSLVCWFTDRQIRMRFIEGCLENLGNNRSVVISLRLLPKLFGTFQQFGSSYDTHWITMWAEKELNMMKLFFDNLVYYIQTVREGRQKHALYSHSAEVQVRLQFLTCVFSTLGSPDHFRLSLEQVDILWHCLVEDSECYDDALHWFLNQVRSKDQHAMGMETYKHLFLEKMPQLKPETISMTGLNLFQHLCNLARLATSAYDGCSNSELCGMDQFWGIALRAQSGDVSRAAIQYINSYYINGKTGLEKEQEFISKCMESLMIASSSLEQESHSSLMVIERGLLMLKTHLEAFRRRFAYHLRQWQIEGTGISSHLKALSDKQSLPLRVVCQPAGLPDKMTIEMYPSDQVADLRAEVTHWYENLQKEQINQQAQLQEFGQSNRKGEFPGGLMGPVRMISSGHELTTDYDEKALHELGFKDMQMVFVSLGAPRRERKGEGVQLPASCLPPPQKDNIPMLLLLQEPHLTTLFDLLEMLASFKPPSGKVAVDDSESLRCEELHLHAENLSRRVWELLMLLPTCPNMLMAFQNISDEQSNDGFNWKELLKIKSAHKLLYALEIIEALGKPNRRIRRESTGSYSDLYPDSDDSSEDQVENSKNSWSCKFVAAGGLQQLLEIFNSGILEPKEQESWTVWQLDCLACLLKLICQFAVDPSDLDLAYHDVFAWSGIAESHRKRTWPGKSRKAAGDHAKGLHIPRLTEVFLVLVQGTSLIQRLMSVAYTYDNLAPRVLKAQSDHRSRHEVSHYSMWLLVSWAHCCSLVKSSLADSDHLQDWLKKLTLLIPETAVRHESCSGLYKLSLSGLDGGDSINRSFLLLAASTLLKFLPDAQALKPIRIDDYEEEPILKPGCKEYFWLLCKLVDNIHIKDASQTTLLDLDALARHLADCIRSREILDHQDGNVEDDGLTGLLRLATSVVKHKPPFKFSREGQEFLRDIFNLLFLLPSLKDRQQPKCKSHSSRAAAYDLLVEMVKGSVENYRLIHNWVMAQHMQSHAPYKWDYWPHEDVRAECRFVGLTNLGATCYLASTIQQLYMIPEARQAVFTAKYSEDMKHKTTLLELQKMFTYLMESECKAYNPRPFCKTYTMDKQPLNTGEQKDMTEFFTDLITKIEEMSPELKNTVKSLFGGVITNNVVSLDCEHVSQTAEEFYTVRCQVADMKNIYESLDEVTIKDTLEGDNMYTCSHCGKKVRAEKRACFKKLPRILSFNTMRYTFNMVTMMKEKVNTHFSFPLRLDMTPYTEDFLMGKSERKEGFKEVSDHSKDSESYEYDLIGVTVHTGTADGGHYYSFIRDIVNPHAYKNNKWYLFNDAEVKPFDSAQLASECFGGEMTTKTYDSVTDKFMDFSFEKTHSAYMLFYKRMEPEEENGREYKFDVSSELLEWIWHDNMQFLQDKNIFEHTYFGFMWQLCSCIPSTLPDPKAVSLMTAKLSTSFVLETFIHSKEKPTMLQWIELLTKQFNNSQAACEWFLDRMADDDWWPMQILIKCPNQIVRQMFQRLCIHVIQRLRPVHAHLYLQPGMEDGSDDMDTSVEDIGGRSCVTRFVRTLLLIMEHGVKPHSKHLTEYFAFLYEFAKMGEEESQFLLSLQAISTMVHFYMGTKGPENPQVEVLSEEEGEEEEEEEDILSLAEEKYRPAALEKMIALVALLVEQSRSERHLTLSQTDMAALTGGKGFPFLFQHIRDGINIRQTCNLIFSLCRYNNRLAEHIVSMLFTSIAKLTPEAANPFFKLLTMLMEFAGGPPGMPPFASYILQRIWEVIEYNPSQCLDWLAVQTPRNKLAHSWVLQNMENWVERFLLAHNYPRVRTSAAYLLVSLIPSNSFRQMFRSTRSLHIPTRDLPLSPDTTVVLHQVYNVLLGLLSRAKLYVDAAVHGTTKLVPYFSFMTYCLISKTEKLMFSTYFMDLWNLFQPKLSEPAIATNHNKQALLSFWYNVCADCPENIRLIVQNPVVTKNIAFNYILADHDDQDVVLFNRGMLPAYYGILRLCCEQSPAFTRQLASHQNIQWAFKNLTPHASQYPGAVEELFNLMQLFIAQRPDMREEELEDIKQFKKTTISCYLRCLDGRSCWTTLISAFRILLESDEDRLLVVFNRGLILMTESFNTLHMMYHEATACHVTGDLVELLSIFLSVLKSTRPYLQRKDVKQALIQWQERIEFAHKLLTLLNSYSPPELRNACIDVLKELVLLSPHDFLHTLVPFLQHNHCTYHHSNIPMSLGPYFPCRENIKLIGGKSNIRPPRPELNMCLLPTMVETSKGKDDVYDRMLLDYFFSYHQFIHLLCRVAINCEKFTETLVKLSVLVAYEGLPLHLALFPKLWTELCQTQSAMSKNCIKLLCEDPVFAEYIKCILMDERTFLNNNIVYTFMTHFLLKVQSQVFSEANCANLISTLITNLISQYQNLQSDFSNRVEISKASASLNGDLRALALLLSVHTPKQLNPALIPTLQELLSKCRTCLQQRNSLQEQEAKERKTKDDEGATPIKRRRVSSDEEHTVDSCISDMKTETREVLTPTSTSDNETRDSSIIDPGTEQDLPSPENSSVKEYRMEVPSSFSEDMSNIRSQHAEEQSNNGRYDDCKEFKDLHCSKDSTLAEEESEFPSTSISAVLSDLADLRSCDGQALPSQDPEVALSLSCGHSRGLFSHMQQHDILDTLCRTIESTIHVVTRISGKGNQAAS

Cc1cccc(C(CNC(=O)CCl)N2CCOCC2)c1.Cl (stereo not given)
inactive: USP34 -0.0673 | USP36 0.0549 | USP38 -0.0229 | USP39 -0.116 | USP4 -0.165
